Data: PubChem BioAssay (NCI)
This is part of a sample that, as a whole, favours compounds with a hit. Of some 83,000 tested, about 20% had one in any assay.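 Results are percent growth after 48 hours of single-concentration exposure. 100 means growth as in untreated cells, lower positive values show inhibition; negative values down to -100 show cell death.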 A number with no mark means an inactive call. The source made the active and inactive calls. The calls were made as follows: active = growth percent below 10; inactive = the rest.

Tests used:
Assay in all cases: NCI-60 one-dose screen, 48 h (100 = growth as untreated, 0 = no growth, -100 = all killed)
Details in all cases: 10 µM unless noted
SR leukemia = system: SR leukemia
RPMI-8226 leukemia = system: RPMI-8226 leukemia
OVCAR-8 ovarian = system: OVCAR-8 ovarian
OVCAR-4 ovarian = system: OVCAR-4 ovarian
SK-OV-3 ovarian = system: SK-OV-3 ovarian
IGROV1 ovarian = system: IGROV1 ovarian
OVCAR-3 ovarian = system: OVCAR-3 ovarian
HS 578T breast = system: HS 578T breast
NCI/ADR-RES ovarian = system: NCI/ADR-RES ovarian
T-47D breast = system: T-47D breast
BT-549 breast = system: BT-549 breast
MDA-MB-435 melanoma = system: MDA-MB-435 melanoma
SW-620 colon = system: SW-620 colon
MCF7 breast = system: MCF7 breast
HCT-116 colon = system: HCT-116 colon
HCC-2998 colon = system: HCC-2998 colon
KM12 colon = system: KM12 colon
OVCAR-5 ovarian = system: OVCAR-5 ovarian

Row | SMILES | growth (SR leukemia) | growth (RPMI-8226 leukemia) | growth (OVCAR-8 ovarian) [%] | growth (OVCAR-4 ovarian) | growth (SK-OV-3 ovarian) | growth (IGROV1 ovarian) | growth (OVCAR-3 ovarian) | growth (HS 578T breast) | growth (NCI/ADR-RES ovarian) | growth (T-47D breast) | growth (BT-549 breast) | growth (MDA-MB-435 melanoma) | growth (SW-620 colon) | growth (MCF7 breast) | growth (HCT-116 colon) | growth (HCC-2998 colon) | growth (KM12 colon) | growth (OVCAR-5 ovarian) [%]
1 | c1ccc(-c2cn3c(ccc4ccccc43)n2)cc1 | 20.9% | 62.5% | 71.4 | 91.5% | 77.1% | 49.3% | 56.3% | 67.8% | 35.7% | 66.5% | 63.6% | -34.7% (active) | 22.8% | 28.5% | 35% | 75.5% | 23.4% | –
2 | O=C(Nc1ccc(Cl)cc1)c1cc(NCc2cc(O)ccc2O)ccc1O | 9.06% (active) | 4.92% (active) | 70.4 | 80.5% | 103% | 84.2% | 48.8% | 90% | 82.9% | 42.6% | 35.8% | 103% | 89.9% | 65.6% | 91.3% | 102% | 76.8% | –
3 | CCCCCCCCCCCCCCCC[N+]1(C)CCN(SN2CC[N+](C)(CCCCCCCCCCCCCCCC)CC2)CC1 | 26.8% | 26.3% | 67.2 | 74.6% | 124% | -18.9% (active) | 59.7% | 88.2% | – | 102% | 87.7% | 95.7% | 57.7% | 76.9% | 31.6% | 70% | – | –
4 | CN1C(=O)NC(c2ccc3c(c2)OCO3)C=C1c1ccccc1 (centres undefined) | 23.3% | 65.5% | 93.6 | 97.5% | 94.1% | 78.7% | 91.1% | 101% | 98.8% | 78.6% | 90% | 97.5% | 78.3% | 49.9% | 78% | 110% | 88.2% | –
5 | COC(=O)/C=C1\S/C(=N\NC(=O)c2cc3ccc2/C=C\c2ccc(cc2)/C=C\3)N(Cc2ccccc2)C1=O | -14.7% (active) | -47% (active) | – | 44.6% | 133% | 42.3% | 20.3% | – | 70.4% | -6.25% (active) | 10.3% | 91.6% | 18.2% | 32.7% | 49.5% | 79.5% | 65.1% | 65.3
6 | CC(C)(C)c1cc(C=O)cc(C(C)(C)C)c1O | 101% | 72.7% | – | – | 110% | 106% | 101% | – | 98.8% | 110% | 92.5% | 111% | 97.7% | – | 92.9% | 93.6% | 99.6% | 108
7 | Cc1ccc(C(=O)/C(=C/c2ccc([N+](=O)[O-])cc2)SCc2ccc(Cl)cc2)cc1 | 11.4% | -32.7% (active) | – | 58.8% | 101% | 74.7% | 47.6% | – | 72% | 65.2% | 88.9% | 78.1% | -52.1% (active) | 12.8% | – | 78.6% | 44.8% | 85.1
8 | COCCCN1CC(O)=C(c2nc(-c3ccc(C)cc3)cs2)C1=N | 109% | – | 95.2 | 150% | 120% | 54.4% | 112% | 102% | 106% | 97.5% | 103% | 105% | 104% | 360% | 90.3% | 112% | 120% | 97.6
9 | NC1=NN=C(N)C1=Cc1cc2ccccc2n2nnnc12 | 94.4% | 105% | – | 105% | 91.7% | 103% | 105% | 94.7% | 105% | 88.4% | 94.7% | 108% | 98.2% | 89.9% | 104% | 108% | 105% | 108
10 | O=C(O)c1ccc(-c2nn(-c3ccc(C(F)(F)F)cc3)cc2CNc2ccc(Oc3ccccc3)cc2)cc1 | 60.7% | 46.5% | – | 90.3% | 135% | 89% | 92.5% | – | 81.9% | 65% | 90.6% | 87.5% | 93.9% | 70.3% | 60.8% | 115% | 59.5% | 103
11 | COc1ccc2c(c1)C(=O)CC(c1ccccc1OC)O2 (centres undefined) | 89.3% | 105% | – | – | 104% | 79.3% | 117% | 101% | 86% | 91.1% | 96.5% | 100% | 103% | 83.8% | 103% | 105% | 102% | 108
12 | CC(=O)c1ccc(NS(=O)(=O)c2cccc(C(=O)Nc3ccc(Br)cc3)c2)cc1 | 87.8% [25 µM] | 22% [25 µM] | – | 63.6% [25 µM] | 66.5% [25 µM] | 73.7% [25 µM] | 70.9% [25 µM] | 79.7% [25 µM] | 48% [25 µM] | 30.6% [25 µM] | 48.3% [25 µM] | 53.4% [25 µM] | 75.6% [25 µM] | 60.8% [25 µM] | 48.4% [25 µM] | 79.8% [25 µM] | 58.2% [25 µM] | –
13 | CC(C)(C)CC(C)(C)n1nnnc1C(NC12CC3CC(CC(C3)C1)C2)c1ccccc1 (centres undefined) | 80.3% | 68.8% | – | 88.4% | 120% | 87.1% | 98.1% | 99.9% | 86.1% | 73.5% | 93.2% | 98.3% | 98.9% | 88.9% | 66.8% | 104% | 101% | 103
14 | CCCCCC(=O)Oc1ccc(/C(=C(\C)c2ccccc2)c2ccc(OCCN3CCCCC3)cc2)cc1 | 30.5% | 64.8% | – | 82.9% | 80.7% | 90.4% | 90.5% | 75.6% | 76.3% | 37.3% | 78.4% | 85.9% | 87.9% | 27.7% | 56.6% | 79.1% | 71.6% | 88.3
15 | Cc1ccc(-c2csc(NC(=O)CSc3nc(-c4ccccc4)cc(=O)[nH]3)n2)cc1 | 101% | 78.3% | – | 105% | 92.4% | 77.2% | 101% | 90.6% | 93.4% | 78.1% | 114% | 106% | 96.2% | 82.9% | 98.5% | 106% | 94.8% | 95.8
16 | COc1ccc(C/C(=C(\C)c2ccc(OCCN3CCCC3)cc2)c2ccc(OCCN3CCCC3)cc2)cc1 | -32.6% (active) | -20.6% (active) | – | 81.5% | 90.8% | 64.1% | 29% | 66.7% | 78.3% | 77.6% | 85% | -77.2% (active) | -35.4% (active) | -7% (active) | 24.9% | 68.9% | – | 77.8
17 | COc1ccc(/C=C(\C#N)n2nc3cccc(F)c3n2)cc1 | 82.4% | 102% | – | 101% | 108% | 96.8% | 109% | 104% | 104% | 90.5% | 109% | 77.4% | 103% | 89.5% | 101% | 107% | 93.7% | 108
18 | CC1(C)CC(O)CCCCCCOc2c(CN)cccc2NC(=O)c2nc(cnc2N)-c2ccc(cc2)S1(=O)=O (centres undefined) | -16.8% (active) | -41.5% (active) | – | -22.1% (active) | 44.9% | 9.31% (active) | -5.21% (active) | 13.2% | 67.1% | 66.2% | 28.2% | 20% | -6.55% (active) | -16% (active) | -63.6% (active) | 28.6% | -10.7% (active) | 68.4
